{"source": "PubChem BioAssay AID720597", "about": "(Broad Institute, 2013)", "note": "Potency and affinity values are given separately. A number with no mark means an inactive call.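 The calls were made as follows: active = fitted half-maximal dose no more than twice the top valid tested dose, for compounds that lower signal; inconclusive = fit invalid, or curve flat with activity between -70 and -30; inactive = potency past limit, curve flat within ±30, or signal increasing.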"}
{"target": "NAD-dependent protein deacylase sirtuin-5, mitochondrial (Homo sapiens) (UniProt Q9NXA8)", "sequence (Q9NXA8 whole entry, looked up)": "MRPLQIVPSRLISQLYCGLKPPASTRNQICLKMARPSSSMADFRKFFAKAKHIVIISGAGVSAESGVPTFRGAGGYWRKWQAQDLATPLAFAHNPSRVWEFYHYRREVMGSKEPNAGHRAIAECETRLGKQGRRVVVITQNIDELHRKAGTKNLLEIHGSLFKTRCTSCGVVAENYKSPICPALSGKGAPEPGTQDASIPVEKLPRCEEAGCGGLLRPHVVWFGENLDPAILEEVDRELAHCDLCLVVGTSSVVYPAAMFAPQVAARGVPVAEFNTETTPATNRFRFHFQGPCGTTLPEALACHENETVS", "test": "SIRT5 deacylase inhibitors, dose response, biochemical, fluorescence imaging, cherry-pick, set 6 (AID 720597);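 also: lower AMC signal can also come from blocking the trypsin step; 0% = median of neutral control wells and -100% = median of positive control wells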", "settings": "Purified SirT5, succinyl-peptide-AMC/trypsin fluorescence; series mostly up to 15 µM; activity change, negative = inhibition: at the top concentration"}
{"smiles": "O=C(CCN1CCCCC1)N[C@H]1CC[C@@H](CC(=O)N2CCC(Cc3ccccc3)CC2)O[C@@H]1CO", "activity change, negative = inhibition": "-14.1%"}
{"smiles": "C[C@H]1CN([C@@H](C)CO)C(=O)c2c(c3ccccc3n2C)-c2ccccc2CO[C@H]1CN(C)S(=O)(=O)c1ccc(F)cc1", "activity change, negative = inhibition": "-7.94%"}
{"smiles": "CNC[C@@H]1Oc2ccc(NC(=O)Nc3ccc(F)cc3)cc2CC(=O)N([C@H](C)CO)C[C@@H]1C", "activity change, negative = inhibition": "9.57%"}
{"smiles": "CC(C)NC(=O)N[C@H]1CC[C@H](CCNC(=O)C2CCCC2)O[C@@H]1CO", "activity change, negative = inhibition": "3.67%"}
{"smiles": "O=C(C[C@@H]1C[C@H]2c3cc(NC(=O)c4ccc5c(c4)OCO5)ccc3O[C@H]2[C@H](CO)O1)NCc1ccc(Oc2ccccc2)cc1", "activity change, negative = inhibition": "-12.9%"}
{"smiles": "C[C@@H]1CN([C@H](C)CO)S(=O)(=O)c2ccc(C#Cc3cccc(F)c3)cc2O[C@H]1CN(C)S(=O)(=O)c1ccccc1F", "activity change, negative = inhibition": "45.5%"}
{"smiles": "CC(C)CN(C[C@H]1N[C@H](CO)[C@@H]1c1ccccc1)C(=O)C1CCCCC1", "activity change, negative = inhibition": "39.5%"}
{"smiles": "Cc1ccc(S(=O)(=O)N(C)C[C@@H]2OCCCC[C@H](C)Oc3ccc(NS(=O)(=O)c4ccc(Cl)cc4)cc3C(=O)N([C@@H](C)CO)C[C@@H]2C)cc1", "activity change, negative = inhibition": "-15.5%"}
{"smiles": "Cc1cccc(-c2noc(CN(C(=O)c3ccc(Br)o3)C(C)C)n2)c1", "activity change, negative = inhibition": "-13.4%"}
{"smiles": "O=C(NCC[C@@H]1CC[C@@H](NC(=O)C2CC2)[C@H](CO)O1)c1cc(Cl)cc(Cl)c1", "activity change, negative = inhibition": "19.4%"}
{"smiles": "CN(C)C(=O)c1ccc(-c2ccc([C@H]3[C@H](CO)N4CCCCN(CCC(F)(F)F)C[C@@H]34)cc2)cc1", "activity change, negative = inhibition": "-22.6%"}
{"smiles": "Cc1ccc(S(=O)(=O)N(C)C[C@@H]2OCCCC[C@@H](C)Oc3ccc(NS(=O)(=O)c4ccc(F)cc4)cc3C(=O)N([C@H](C)CO)C[C@H]2C)cc1", "activity change, negative = inhibition": "10.9%"}
{"smiles": "Cc1ccc(-c2cnc3c(c2)C(=O)N([C@H](C)CO)C[C@H](C)[C@@H](CN(C)Cc2ccccc2F)O3)cc1", "activity change, negative = inhibition": "5.4%"}
{"smiles": "COc1ccc(S(=O)(=O)Nc2ccc3c(c2)C(=O)N([C@H](C)CO)C[C@H](C)[C@@H](CN(C)Cc2ccc(C(F)(F)F)cc2)OCCCC[C@@H](C)O3)cc1", "activity change, negative = inhibition": "-4.74%"}
{"smiles": "C[C@@H]1CN([C@H](C)CO)S(=O)(=O)c2ccc(/C=C/c3ccccc3)cc2O[C@@H]1CN(C)C(=O)c1ccc2c(c1)OCO2", "activity change, negative = inhibition": "21.7%"}
{"smiles": "CC(=O)N(Cc1cccc(F)c1)C[C@H]1[C@@H](c2ccccc2)[C@@H](CO)N1C(C)=O", "activity change, negative = inhibition": "-14.4%"}
{"smiles": "C[C@@H]1CN([C@@H](C)CO)C(=O)Cc2cc(NS(=O)(=O)c3ccc(F)cc3)ccc2O[C@@H]1CN(C)Cc1ccc(C(F)(F)F)cc1", "activity change, negative = inhibition": "-12.2%"}
{"smiles": "COCC(=O)Nc1ccc2c(c1)[C@@H]1C[C@@H](CC(=O)NCc3ccccc3OC)O[C@@H](CO)[C@@H]1O2", "activity change, negative = inhibition": "-5.39%"}
{"smiles": "C[C@@H]1CN([C@H](C)CO)C(=O)c2cccc(NC(=O)c3ccncc3)c2O[C@@H]1CN(C)S(C)(=O)=O", "activity change, negative = inhibition": "-27.8%"}
{"smiles": "Cc1ccccc1S(=O)(=O)N1CCCCN2[C@H](CO)[C@@H](c3ccc(-c4ccccc4)cc3)[C@@H]2C1", "activity change, negative = inhibition": "-8.88%"}
{"smiles": "COc1ccc(NC(=O)N(C)C[C@@H]2Oc3ccc(NS(=O)(=O)c4ccc(F)cc4)cc3C(=O)N([C@H](C)CO)C[C@@H]2C)cc1", "activity change, negative = inhibition": "15%"}
{"smiles": "COc1ccc(S(=O)(=O)Nc2ccc3c(c2)C(=O)N([C@H](C)CO)C[C@@H](C)[C@@H](CN(C)Cc2ccc(C(F)(F)F)cc2)OCCCC[C@H](C)O3)cc1", "activity change, negative = inhibition": "-3.42%"}
{"smiles": "COc1ccc(NC(=O)N(C)C[C@@H]2Oc3cc(C#CCC(C)C)ccc3S(=O)(=O)N([C@H](C)CO)C[C@@H]2C)cc1", "activity change, negative = inhibition": "16.5%"}
{"smiles": "Cc1noc(C)c1NC(=O)Nc1cccc2c1O[C@@H](CN(C)Cc1ccc(Oc3ccccc3)cc1)[C@H](C)CN([C@@H](C)CO)C2=O", "activity change, negative = inhibition": "-13.3%"}
{"smiles": "C[C@@H]1CN([C@H](C)CO)S(=O)(=O)c2ccc(C#CC(C)(C)O)cc2O[C@@H]1CN(C)Cc1ccc(-c2ccccc2)cc1", "activity change, negative = inhibition": "27.4%"}
{"smiles": "C[C@@H]1CN([C@@H](C)CO)C(=O)Cc2cc(NS(=O)(=O)c3ccc(Cl)cc3)ccc2O[C@H]1CN(C)Cc1ccc(Oc2ccccc2)cc1", "activity change, negative = inhibition": "-16.6%"}
{"smiles": "CC(=O)N1[C@H](CO)[C@H](c2ccc(-c3ccncc3)cc2)[C@@H]1CNC(=O)CC1CC1", "activity change, negative = inhibition": "-8.06%"}
{"smiles": "C[C@H]1CN([C@@H](C)CO)C(=O)c2cc(NS(=O)(=O)c3ccccc3)ccc2O[C@@H]1CN(C)Cc1ccc(C(=O)Nc2ccccc2N)cc1", "activity change, negative = inhibition": "-9.69% [at 12 µM]"}
{"smiles": "C[C@H](O)C#Cc1ccc2c(c1)O[C@H](CN(C)Cc1ccc(-c3ccccc3)cc1)[C@@H](C)CN([C@H](C)CO)S2(=O)=O", "activity change, negative = inhibition": "-21.9% [at 7.5 µM]"}
{"smiles": "CN(C)c1ccc2c(c1)[C@H]1C[C@H](CC(=O)NCc3ccc(Oc4ccccc4)cc3)O[C@H](CO)[C@H]1O2", "activity change, negative = inhibition": "14.7%"}
{"smiles": "C[C@H](CO)N1C[C@H](C)[C@H](CN(C)C(=O)c2ccc3c(c2)OCO3)Oc2cc(/C=C/c3ccccc3)ccc2S1(=O)=O", "activity change, negative = inhibition": "-4.94%"}
{"smiles": "CO[C@@H]1CC[C@@H]2CCN(C)C(=O)[C@@H](C)[C@H](OC)CN(C)C(=O)c3cc(C#N)ccc3OC[C@@H]1O2", "activity change, negative = inhibition": "13.5%"}
{"smiles": "C[C@H](CO)N1C[C@H](C)[C@@H](CN(C)Cc2ccncc2)Oc2ncc(C#CCN(C)C)cc2C1=O", "activity change, negative = inhibition": "-24.7%"}
{"smiles": "COc1ccccc1-c1ccc2c(c1)O[C@H](CN(C)S(=O)(=O)c1ccc(F)cc1)[C@@H](C)CN([C@@H](C)CO)S2(=O)=O", "activity change, negative = inhibition": "-8.92%"}
{"smiles": "CC(C)CC#Cc1ccc2c(c1)O[C@@H](CN(C)S(=O)(=O)c1cccc(F)c1)[C@@H](C)CN([C@@H](C)CO)S2(=O)=O", "activity change, negative = inhibition": "-21.2%"}
{"smiles": "COCC(=O)N1[C@H](C#N)[C@H](c2ccccc2-c2cccc(F)c2)[C@H]1CO", "activity change, negative = inhibition": "16%"}
{"smiles": "Cc1ccc(S(=O)(=O)Nc2ccc3c(c2)C(=O)N([C@H](C)CO)C[C@H](C)[C@@H](CN(C)Cc2ccc(C(F)(F)F)cc2)OCCCC[C@H](C)O3)cc1", "activity change, negative = inhibition": "-1.81%"}
{"smiles": "C/C=C/c1ccc2c(c1)O[C@H](CN(C)Cc1cccc(F)c1)[C@H](C)CN([C@@H](C)CO)S2(=O)=O", "activity change, negative = inhibition": "29.6%"}
{"smiles": "Cc1ccc(S(=O)(=O)N[C@@H]2CC[C@@H](CC(=O)N3CCN(c4ccccc4)CC3)O[C@@H]2CO)cc1", "activity change, negative = inhibition": "-8.28%"}
{"smiles": "CCN(C[C@H]1[C@@H](c2ccc(-c3ccccc3F)cc2)[C@@H](CO)N1C(C)=O)C(C)=O", "activity change, negative = inhibition": "-4.98%"}
